A number with no mark means an inactive call. Calls of active or inactive are those of the source. Cut-off read from the data, not from the text of the source: active = fold change mostly below about -2 (no sharp cut-off); inactive = mostly above about -1.8.
experiment: TERT promoter activity modulators, primary screen, cell-based, luciferase reporter, human (AID 1259240); settings: A2780 TERT promoter luciferase reporter, 16 h; at 20 µM, fold versus average of vehicle-only wells

Structure (SMILES) | fold change | outcome
COc1ccc(S(=O)(=O)NC(C)(C)CO)cc1-c1nnc2c3ccccc3c(C)nn12 | -1.26 | 
CCN1C(=O)C(O)(CC(=O)c2ccc(Br)s2)c2ccccc21 (centres undefined) | -1.03 | 
CCOC(=O)C1=C(CS(=O)(=O)c2ccc(F)c(C)c2)NC(=O)NC1c1cc(OC)ccc1OC (centres undefined) | 1.23 | 
Cn1c(SCC(=O)Nc2ccc(F)cc2)nnc1-c1c[nH]c2ccccc12 |  | inactive
CSc1ccc(CCNc2ccc3nnc(-c4ccccc4)n3n2)cc1 | 1.07 | 
Cc1cc(C)c(C#N)c(SCC(=O)Nc2nc(-c3ccccc3)ns2)n1 | -1.27 | 
c1ccc2nc3c(nc2c1)Nn1cnnc1S3 | -1.42 | 
CCn1ncc(CNC(=O)c2cnn3c(C(F)F)cc(-c4ccc(C)cc4)nc23)c1C | 1.02 | 
Nc1nc(SCC(=O)c2ccc(O)cc2O)n[nH]1 | -1.59 | 
CCCCN(C)C(=O)Cn1ncc2c3ccccc3n(C)c2c1=O | 1.16 | 
COc1cc2c(c(OC)c1OC)C(c1cccnc1)CC(=O)N2 (centres undefined) | -1.07 | 
CCOc1ccc(-n2c(C)c(C(C)=O)c3cc(OCC(N)=O)ccc32)cc1 | -1.01 | 
Cc1ccc(S(=O)(=O)NCCOc2nc(N(C)C)nc(N3CCOCC3)n2)cc1 | -1.03 | 
OC(c1ccccc1)c1nn(CN2CCOCC2)c(=S)n1-c1ccccc1 (centres undefined) | -3.71 (active) | 
O=C1c2cccnc2C(=O)N1Cc1ccccc1 | 1.84 | 
Cc1ccc2c(c1)/C(=c1/sc3n(c1=O)CN(c1ccc(Cl)cc1)CN=3)C(=O)N2 | -1.65 | 
CCOC(=O)c1c(NC(=O)CSc2ncccn2)sc(C(C)=O)c1C | -1.02 | 
CCNc1nc(NCC)nc(OCCNS(=O)(=O)c2ccccc2)n1 | -1.79 | 
Cc1ccc(NC(=O)Nc2ccc3c(c2)N(C)C(=O)CS3)c(C)c1 | -1.06 | 
Cc1cc(C)c(Cn2c3ccccc3c3cnn(CC(=O)NCC4CCCO4)c(=O)c32)c(C)c1 (centres undefined) | -1.24 | 
CCc1c2c(nc3sc(C(=O)NCc4ccc5c(c4)OCO5)c(N)c13)CC(C)(C)CC2=O | -1.01 | 
CCc1ccc(S(=O)(=O)n2c(C)nc3ccccc32)cc1 | -2.42 (active) | 
O=C(c1cncc(Br)c1)N1CCN(c2ccc(N3CCOCC3)nn2)CC1 | 1.24 | 
Cc1nn2c3cc(N4CCOCC4)ccc3nc2c2ccccc12 | -2.16 (active) | 

— PubChem BioAssay AID1259240 (Keith Lab, Institute of Cancer Science, University of …, 2017)
